# From PubChem BioAssay (NCI)
# This is part of a sample that, as a whole, favours compounds with a hit. Of some 83,000 tested, about 20% had one in any assay.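 How to read the values: 0–100, growth inhibition (40 = 60% inhibited); 0, no net growth; -100 to 0, cell death (-40 = 40% of starting cells died; -100 = all dead).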 A number with no mark means an inactive call. Active and inactive are the calls of the source.
# Tested on: HS 578T breast
# Assay: NCI-60 one-dose screen, 48 h (100 = growth as untreated, 0 = no growth, -100 = all killed)
# Settings: 10 µM unless noted
# Method: Growth inhibition of the HS 578T human tumor cell line is measured as a screen for anti-cancer activity. Cells are grown in 96 well plates and exposed to the test compound for 48 hours. Compounds are tested at a single concentration, which is 10^-5 M for most compounds. The reported endpoint is percent growth (GI% or GIPRCNT), where numbers from 0 - 100% represent growth inhibition, and numbers from -100% - 0 represent cell death. For example, a value of 40 represents 60% growth inhibition. A value of 0 means no net growth occurred over the course of the experiment. A value of -40 indicates 40% of cells at the beginning of the experiment died by the end of the experiment. A value of -100 means all cells are dead at the end of the experiment.
# NCI-60 Human Tumor Cell Lines Screen was performed using the standard one-dose NCI protocol, which is described in more detail at https://dtp.cancer.gov/discovery_development/nci-60/default.htm.
# Compounds with GIPRCNT values below 10 were considered active. Activity score was based on GIPRCNT using the following formula: […]
# Score is 0 for GIPRCNT values of 100 or above, 50 for GIPRCNT values of 0, and 100 for GIPRCNT values of -100.
row,SMILES,growth
1,C[C@@H]1N=C(c2ccc3ccccc3c2)Nc2nc3ccccn3c2C1=O,29.3%
2,CCOCCNc1ccc(S(=O)(=O)c2ccc(N)cc2)cc1N,99%
3,CN1C(=O)N(C)C2C1NN=c1s/c(=C\c3ccc(Br)cc3)c(=O)n12 (stereo not given),11.6%
4,COc1cc(C)c(Cl)cc1C1=NN(c2ccc(S(N)(=O)=O)cc2)C(/C=C/c2ccccc2)C1 (stereo not given),86.8%
5,CC1=CC(=O)OC1C/C=C(\C)CCC1[C@@]2(C)CCC[C@@](C)(C(=O)O)C2CC[C@@]1(C)O (stereo not given in full),38.5%
6,COC(=O)c1ccc2c(c1)nc(-c1ccc(Cl)cc1)n2-c1cc(C(C)(C)C)[nH]n1,53.3%
7,N/C(=C\C(=O)n1nc(-c2ccccc2)cc1N)c1ccccc1,-6.87% (active)
8,CO[C@H](C(=O)[C@@H](O)[C@@H](C)O)[C@@H]1Cc2cc3cc(O[C@H]4C[C@@H](O[C@H]5C[C@@H](O)[C@H](O)C(C)O5)[C@H](O)C(C)O4)c(C)c(O)c3c(O)c2C(=O)[C@H]1O[C@H]1C[C@@H](O[C@H]2C[C@@H](O[C@H]3C[C@](C)(O)C(=O)C(C)O3)[C@@H](O)C(C)O2)[C@H](O)C(C)O1 (stereo not given in full),-13.8% (active)
9,S=C(Cc1ccccc1)N1CCN(c2ccccc2Cl)CC1,97.3%
10,CN1C(=O)N(C)C2C1NN=c1s/c(=C\c3ccc(C(F)(F)F)cc3)c(=O)n12 (stereo not given),18.5%
11,COc1cc(C2CC(=O)Nc3c2cnn3C)cc(OC)c1OC (stereo not given),111%
12,CC(=O)O[C@@H]1CC2C(C)(C)CCCC2(C)C2=C1C(=O)C(C(C)C)=CC2=O (stereo not given in full),9.38% (active)
13,O=C(Nc1ccc(Cl)cc1)c1cc(-c2ccc(Cl)cc2)c2sc(=O)[nH]c2n1,-14.4% (active)
14,C#Cc1cccc(Nc2nc3cc([N+](=O)[O-])ccc3nc2Nc2ccc(O)cc2)c1,44.6%
15,ClC1=NC(Cl)C(Cl)=N/C1=N\c1ncn[nH]1 (stereo not given),123%
16,COc1cc(OC)c(C(=O)/C=C/c2cccc(OC(C)=O)c2)cc1CC=C(C)C,99%
17,Cc1ccc(C)c2c1SC1=NNC(Oc3ccc(Cl)cc3)=C(C#N)C(=N)N12,103%
18,N/C(=N\OC(=O)c1ccccc1)C(C(=O)NOC(=O)c1ccccc1)C1CCCCC1 (stereo not given),26.7%
19,CC(C)CC(=O)C(CCc1ccccn1)C(C)C (stereo not given),97.8%
20,CC(=O)N1N=C(C2C(=O)N(C)C(=O)N(C)C2=O)CC1c1ccccc1C(=O)O (stereo not given),92.1%

row,SMILES,growth
1,COc1nccc2c(Sc3ccccc3)nc(N)nc12,113%
2,O=C(O)c1ccccc1Oc1cc(-c2ccco2)nc(OCCN2CCOCC2)n1,112%
3,O=C(CCl)Nc1ccc2c(c1)C(=O)c1ccccc1C2=O,51.8%
4,CN(C)CCNC(=O)n1cc(-c2ccncc2)c(-c2cc(O)cc(Cl)c2)n1,93.3%
5,COc1ccc(-c2cnc(-c3ccncc3-c3cccc(OC)c3)o2)cc1,53.3%
6,Cc1ccc(C(=O)CC(=O)C(F)(F)C(F)(F)C(F)(F)F)s1,105%
7,COc1cc(C2CC(c3ccccc3)=NN2C=O)ccc1Oc1ccnc2cc(Cl)ccc12 (stereo not given),76.2%
8,O=C1/C(=C/N2N=C(c3ccc(Cl)cc3)CC2c2ccccc2O)SC(=S)N1c1cccc(C(F)(F)F)c1 (stereo not given),71%
9,C#C[C@]1(O)CC[C@H]2[C@@H]3CC=C4c5sc(-c6cccc(Br)c6)nc5CC[C@]4(C)[C@H]3CC[C@@]21C,69.5%
10,CCN(CC)C(=O)O/N=C(/C)c1ccccc1,123%
11,CC(=O)NC1C(O[C@H]2C[C@H]3[C@@H]4CC=C5C[C@@H](O)CC[C@]5(C)[C@H]4CC[C@]3(C)[C@H]2[C@H](C)C(=O)CCC(C)C)OCC(O)C1O (stereo not given in full),5.84% (active)
12,COc1ccccc1/C=N\Nc1ccc([N+](=O)[O-])cn1,124%
13,CC(C)c1nc2ccccc2n1CC(=O)N/N=C/c1cccc(O)c1,98.3%
14,ClC1(Cl)C2CCCCCCC21 (stereo not given),91.8%
15,CC[C@]1(O)C[C@H]2CN(CCc3c([nH]c4ccccc34)C(C(=O)OC)(c3cc4c(cc3OC)N(C)[C@H]3[C@@](O)(C(=O)OC)[C@H](OC(C)=O)[C@]5(CC)[C@@H]6C[C@@H]6CN6CC[C@]43[C@@H]65)C2)C1 (stereo not given in full),43.9%
16,CCN(CC)CCCC(C)Nc1c(-c2ccccc2)cnc2cc(Cl)ccc12 (stereo not given),70.3%
17,COc1ccc(CNc2c3ccccc3nc3ccccc23)cc1F,45.5%
18,NS(=O)(=O)c1ccc(CCn2c(SCC(=O)N/N=C/c3cc4ccccc4[nH]3)nc3ccccc3c2=O)cc1,64.6%
19,O=C(c1ccccc1)C(CCc1ccccn1)CCc1ccccn1,121%
20,Cc1csc(N/N=C/c2ccncc2)n1,104%
